Laboratory results taken from the supplement of paper PMC10732440.
± gives the standard deviation of the averaged measurements.

These compounds were tested on Caenorhabditis elegans N2 infected with Nematocida parisii ERTm1 (assay: progeny production relative to DMSO uninfected control; higher = more progeny despite microsporidia infection (inhibition of infection with low host toxicity)). Conditions: infection time 6 days; 40 µM.
How it was run: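 Bleach-synchronised wild-type C. elegans L1 larvae (100 per well) were placed in 96-well plates with K-medium, E. coli OP50 and 15,000 N. parisii spores/μL, with compound pinned to 100 μM or 40 μM in 1% DMSO. Plates were shaken at 21°C for 6 days; worms were then Rose Bengal-stained, flatbed-scanned and counted with WorMachine, each compound and dose tested three times. Progeny production is given as a percentage of the spore-free vehicle control, averaged across replicates.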

Row | Compound | progeny production
1 | NCCCc1ccccc1C(=O)Nc1ncc([N+](=O)O)s1 | 3.03 ± 1.9%
2 | CCN(CC)CCCC(C)Nc1ccnc2cc(Cl)ccc12 (stereo not given) | 8.75 ± 5.2%
3 | CCCC(=O)OCCc1ccccc1 | 5.19 ± 1.8%
4 | O=S(=O)(Nc1ccc(-n2cccc2)cc1)c1ccc(Cl)c(Cl)c1 | 6.12 ± 3.2%
5 | CC1CCc2c(N3CCC(O)CC3)c(F)cc3c(=O)c(C(=O)O)cn1c23 (stereo not given) | 8.47 ± 4.4%
6 | CCO/N=C/c1ccc(OCCCCN2CCN(c3ccncc3)C2=O)cc1 | 5.24 ± 4.2%
7 | Cc1cc(C)n2nc(C(=O)NS(=O)(=O)c3c(C)cccc3OC(F)(F)F)nc2n1 | 9.33 ± 0.97%
8 | NC(=S)N/N=C/c1ncccc1N | 8.43 ± 4.5%
9 | CCC(C)NCC(O)Cn1c2ccc(Cl)cc2c2cc(Cl)ccc21 (stereo not given) | 7.33 ± 7%
10 | COc1ccc2sc3c(c2c1)NC(C)CNC3=O (stereo not given) | 7.35 ± 2.7%
11 | C[C@H](Cn1cnc2c(N)ncnc21)OCP(=O)(O)O | 6.28 ± 6.8%
12 | Cc1nc2ccc(Cl)cc2c(-c2ccccc2)c1CC(=O)O | 6.84 ± 5.6%
13 | CCc1ccc(C2CC(C(F)(F)F)n3ncc(C(=O)NCc4ccc(OC)cc4)c3N2)cc1 (stereo not given) | 8.73 ± 4.8%
14 | COc1ccc(OCc2ccc(COc3c(Cl)cccc3Cl)cc2)c(Cl)c1 | 5.83 ± 3.1%
15 | CC#C[C@]1(O)CC[C@H]2[C@@H]3CCC4=CC(=O)CCC4=C3[C@@H](c3ccc(N(C)C)cc3)C[C@@]21C | 4.64 ± 1.1%
16 | CC(C)Cn1c(=O)n(C)c(=O)c2c(-c3cncn3C)n(Cc3cccc4ccccc34)nc21 | 4.44 ± 2.9%
17 | CC[C@H](CO)Nc1nc(NCc2ccccc2)c2ncn(C(C)C)c2n1 | 4.15 ± 1.7%
18 | CCCC1(C2CC2)c2cc(Cl)ccc2NC(=O)N1C (stereo not given) | 2.32 ± 0.043%
19 | CCCNc1ccc(S(=O)(=O)Nc2cc(C)on2)cc1 | 3.09 ± 1.4%
20 | CC(C)N(c1cc(-c2ccccc2)sc1C(=O)O)C(=O)[C@H]1CC[C@H](C)CC1 | 4.15 ± 1.8%

Row | Compound | progeny production
21 | COc1ccc(C2=CC(c3c(F)cccc3Cl)n3ncnc3N2)cc1 (stereo not given) | 3.01 ± 1.9%
22 | Cc1nc2ccc(Oc3ccccc3)cc2c2c1CCN2CCc1ccccc1 | 4.79 ± 0.99%
23 | O=C(N[C@H](CCS)C(=O)N[C@H](Cc1ccccc1)C(=O)O)c1cc2ccccc2[nH]1 | 6.68 ± 3.5%
24 | COC1CC2CCC(C)C(O)(O2)C(=O)C(=O)N2CCCCC2C(=O)OC(C(C)CC2CCC(OCCO)C(OC)C2)CC(=O)C(C)/C=C(\C)C(O)C(OC)C(=O)C(C)CC(C)/C=C/C=C/C=C/1C (stereo not given) | 5.45 ± 2.7%
25 | CCCCCOc1ccc(/C=C2\Oc3c(ccc(O)c3O)C2=O)c(O)c1 | 2.87 ± 0.23%
26 | N#Cc1c(F)c(Cl)c(NCc2ccccc2)c(C#N)c1F | 32.6 ± 17%
27 | O=S(=O)(Nc1ccccc1)c1ccc(NC(=S)Nc2ccccc2)cc1 | 8.72 ± 4.5%
28 | CCc1oc2ccccc2c1C(=O)c1ccc(O)cc1 | 11.4 ± 2.5%
29 | CC(C)Nc1nc2cc(Cl)c(Cl)cc2n1[C@H]1O[C@@H](CO)[C@H](O)[C@@H]1O | 3.85 ± 0.59%
30 | Cc1ccc(NC(=O)c2ccc(CN3CCN(C)CC3)cc2)cc1Nc1nccc(-c2cccnc2)n1 | 5.07 ± 2.9%
31 | Cc1cc(O)c2c(c1)C(=O)c1c(I)c(O)c(I)c(O)c1C2=O | 8.9 ± 5.8%
32 | O=C(Nc1ccc(N2CCN(C(=O)c3ccccc3)CC2)cc1)c1ccc2c(c1)OCO2 | 5.03 ± 1.4%
33 | Cc1[nH]c2ccccc2c1CC(=O)N[C@@H](Cc1ccccc1)C(=O)N(C)c1ccccc1 | 4.28 ± 2.4%
34 | CCc1cc(Nc2cc(=O)n(CCN3CCN(C(=O)c4ccccc4)CC3)c(=O)[nH]2)ccc1C | 5.16 ± 2.4%
35 | NC(=O)c1nccn([C@@H]2O[C@H](CO)[C@@H](O)[C@H]2O)c1=O | 6.9 ± 2.3%
36 | O=C(N[C@H](Cc1cccc2ccccc12)C(=O)NCCc1c[nH]cn1)C1Cc2ccccc2C1 | 7.87 ± 3.1%
37 | CCCCCCCCCN1C[C@@H](O)[C@H](O)[C@@H](O)[C@@H]1CO | 6.57 ± 1.1%
38 | CCN(CC)CCn1c(=N)n(CC(O)COc2ccc(Cl)cc2Cl)c2ccccc21 (stereo not given) | 7.02 ± 2.2%
39 | Fc1ccc2c(/C=C/c3cccnc3)c[nH]c2c1 | 3.47 ± 0.88%
40 | CCCCCCC1c2ccc(O)cc2Oc2cc(O)ccc21 | 4.98 ± 1.8%
